Bioassay records: PubChem, National Center for Advancing Translational Sciences (NCATS)
Hits are enriched below; roughly 10% of the tested compounds scored in any of these assays.
HP1b chromo inh: HTS for Inhibitors of HP1-beta Chromodomain Interactions with Methylated Histone Tails; Chromobox protein homolog 1 (Homo sapiens), P83916; AlphaScreen HP1-beta / biotin-H3K9me3 peptide binding; Potency, µM (doses to about 114 µM), for inactives: top-dose activity change, negative = inhibition, hits mostly inhibitors; 390,000 compounds, 0.56% hits; AID 540317, 2011; further: nearly all actives have a fitted effect of over 70% in size
Target sequence (P83916 whole entry, looked up): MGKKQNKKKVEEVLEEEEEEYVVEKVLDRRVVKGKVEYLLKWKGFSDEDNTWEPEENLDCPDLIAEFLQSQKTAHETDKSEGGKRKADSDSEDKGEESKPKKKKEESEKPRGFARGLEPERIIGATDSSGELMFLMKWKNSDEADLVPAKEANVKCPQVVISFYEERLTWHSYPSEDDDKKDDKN
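Compound inhibition of the preformed complex between 50 nM HP1-beta and 50 nM biotinylated H3K9me3 peptide was read by AlphaScreen. Buffer was PBS pH 7.4 with 0.01% Tween-20. Incubations ran 30 min at room temperature, with 10 ug/mL donor/acceptor beads.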
G9a inh: qHTS Assay for Inhibitors of Histone Lysine Methyltransferase G9a. Histone-lysine N-methyltransferase EHMT2 (Homo sapiens), Q96KQ7. G9a H3K9 monomethylation, AlphaScreen, 2 h. Potency, µM (highest dose often 102 µM), inactives show at the highest dose activity, negative = inhibition, usual class: inhibitors. 350,000 compounds, 8.8% hits. AID 504332, 2011; further: on the % scale 0 is the no-effect control and ±100 the full control effect; nearly all actives have a fitted effect of over 75% in size
Target sequence (Q96KQ7 913-1193 limits assumed): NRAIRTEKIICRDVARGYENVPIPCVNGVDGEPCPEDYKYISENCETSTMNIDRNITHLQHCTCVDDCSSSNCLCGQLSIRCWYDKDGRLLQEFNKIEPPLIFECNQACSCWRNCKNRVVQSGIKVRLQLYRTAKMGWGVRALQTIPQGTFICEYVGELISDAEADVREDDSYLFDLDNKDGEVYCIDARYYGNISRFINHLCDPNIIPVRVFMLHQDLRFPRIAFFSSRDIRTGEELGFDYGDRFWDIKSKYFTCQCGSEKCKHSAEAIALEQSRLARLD
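Chemiluminescent proximity detection of H3K9 monomethylation, read after 10 min bead incubation in the dark. Reaction: 20 nM G9a, 500 nM biotin-H3K9 peptide, 20 uM SAM cofactor, 2 h, room temperature, following 15 min enzyme-compound preincubation.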
JMJD2A Tudor inh: qHTS Assay for Inhibitors of JMJD2A-Tudor Domain | AlphaScreen JMJD2A-Tudor / H3K4me3 peptide binding | Lysine-specific demethylase 4A (Homo sapiens), O75164 | AID 504339, 2011 | Potency, µM (titrated, usually from 114 µM), without a hit: at the highest dose activity change, negative = inhibition, hits mostly inhibitors | 390,000 compounds, 4.4% hits; further: on the % scale 0 is the no-effect control and ±100 the full control effect; nearly all actives have a fitted effect of over 50% in size
BAZ2B block: qHTS Assay for Inhibitors of BAZ2B | AlphaScreen BAZ2B-H3K14Ac peptide displacement | Potency, µM (top dose mostly 114 µM), inactives show at the top dose activity change, negative = inhibition, actives largely listed as inhibitors | 360,000 compounds, 4.4% hits | AID 504333, 2011; further: on the % scale 0 is the no-effect control and ±100 the full control effect; nearly all actives have a fitted effect of over 60% in size
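AlphaScreen luminescence quantifies BAZ2B engagement of H3K14Ac peptide; the protein and biotinylated peptide are both at 50 nM final, buffer PBS pH 7.4 with 0.01% Tween-20, all steps at room temperature.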
GLS inhibitor: qHTS for Inhibitors of Glutaminase (GLS); Glutaminase kidney isoform, mitochondrial (Homo sapiens), O94925; GLS enzymatic activity, qHTS titration; Potency, µM (top dose mostly 45.5 µM), inactives show top-dose activity change, negative = inhibition, actives largely listed as inhibitors; 410,000 compounds, 0.21% hits; further: on the % scale 0 is the no-effect control and ±100 the full control effect
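Human kidney-isoform GLS in 45 mM KH2PO4 pH 8.2, 0.02% Tween-20, with compound, started with 1mM L-Glutamine (added stock). Glutamate oxidase/HRP/Amplex red coupled fluorescence read at start and after 30 min at RT.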
L3MBTL1 block: qHTS Assay for the Inhibitors of L3MBTL1; AID 485360, 2010; 230,000 compounds, 0.66% hits; Potency, µM (titrated, usually from 57.1 µM), inactives show top-dose activity, negative = inhibition, usual class: inhibitors; AlphaScreen L3MBTL1–H3K9me1 peptide binding; further: on the % scale 0 is the no-effect control and ±100 the full control effect; nearly all actives have a fitted effect of over 60% in size
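First, the protein-peptide complex forms for 30 min at room temperature (L3MBTL1 50 nM, biotinylated H3K9me1 peptide 75 nM). Next, compounds are pin-transferred and incubated 30 min. Finally, AlphaScreen beads are added and read after 30 min.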
* = called active by the depositor; u = inconclusive; x = no result given; ! = a repeat was not active; [ ] = remark or other dose. The call rests on the fitted dose curve; in most records, active means well fitted curve in the direction sought with a large enough effect; inconclusive means small, poorly fitted or top-dose-only effect, or another doubt; inactive means no such curve, though single readings can be large; an effect the other way counts as inactive or inconclusive. Potency means the concentration at half of the fitted maximal effect.

SMILES | HP1b chromo inh | G9a inh | JMJD2A Tudor inh | BAZ2B block | GLS inhibitor | L3MBTL1 block
FC(F)(F)c1ccccc1-c1ccc2ncnc(NCCN3CCOCC3)c2c1 | x | -42%[0.501 µM] | x | x | x | x
c1csc(-c2nc(NCC3CCCO3)c3ccccc3n2)c1 (stereo not given) | 35% | 15% | -17% | 4% | 16% | x
S=c1[nH]nc(-c2ccc3ccccc3n2)n1-c1cc(Cl)cc(Cl)c1 | 12% | u | -29% | -25% | 5% | -15%
O=C(CSc1nc(-c2ccccc2)nc2cc(=O)[nH]n12)Nc1ccccc1 | 20% | 34%[59 µM] | 56µM* | -1% | 2% | x
O=C(NCCCN1CCCC1)c1ccc(Cn2c(=S)[nH]c3ccc(Br)cc3c2=O)cc1 | x | 22µM* | x | -26% | x | -26%
CCN(C(=O)CCS(=O)(=O)c1cccc2nonc12)c1ccc(C)c(C)c1 | 9% | 16µM* | -15% | -17% | -2% | x
O=c1c2ccccc2cnn1-c1ccc2ccccc2c1 | 33% | 20%[12.7 µM] | 10% | 5% | 4% | x
Cc1c(C)n(C)c2ccc(C(=O)NCCCN3CCCC3)cc12 | -5% | 50µM* | u | u | 10% | x
O=S(=O)(c1ccc2c(c1)OCCO2)N1CCN(S(=O)(=O)c2ccc(F)cc2F)CC1 | x | x | -20% | x | x | x
CC(C(=O)Nc1ccccc1C(=O)N1CCOCC1)N(c1ccccc1)S(C)(=O)=O (stereo not given) | u | -4%[59 µM] | 40µM* | 0% | 24% | 7%
COc1ccc(NC(=O)CSc2nc3cc(OC)c(OC)cc3c3nc(-c4ccccc4)nn23)cc1Cl | 47% | 6%[59 µM] | -18% | x | 5% | x
O=C(CSc1nnc(-c2ccc(S(=O)(=O)N3CCCC3)cc2)n1CC1CCCO1)NC1CC1 (stereo not given) | 15% | 50µM* | -3% | -7% | 1% | -2%
Cc1ccc(N2CC(NC(=O)CCc3ccccc3)CC2=O)cc1C (stereo not given) | 26% | 3%[59 µM] | 2% | 3% | 0% | x
Fc1ccc(-n2c(-c3ccc4ccccc4n3)n[nH]c2=S)cc1 | 21% | 0% | -32% | -9% | -8% | 3%
O=C(O)CCCCCNS(=O)(=O)c1ccc2c3c(cccc13)C(=O)N2 | 38% | 79µM* | -2% | -36% | 21% | -14%
CCC(=O)N1CCc2cc(Br)cc(S(=O)(=O)NCCc3ccc(C)cc3)c21 | 21% | -3%[59 µM] | -12% | 4% | 3% | x
O=C(CSc1nc2ccccc2n1CCc1ccccc1)c1ccc(O)c(O)c1 | 25µM* | x | 7.9µM* | 2.5µM* | 102% | 3.2µM*
Cn1c(Cc2cccc3ccccc23)nnc1SCC(=O)N1CCN(c2ccccc2)CC1 | -7% | u | 79µM* | u | 41% | -12%
Cc1ccc(OCC(O)CN2CCN(c3ccc(C)cc3)CC2)cc1 (stereo not given) | 17% | -17% | -24% | -31% | -3% | -5%
O=C(O)C(Cc1c[nH]c2ccccc12)NS(=O)(=O)c1ccc(Cl)cc1 (stereo not given) | 13% | u | 1% | 8% | 2% | -17%
O=C(NCC(c1ccco1)N1CCCCC1)c1ccc(S(=O)(=O)Nc2ccccc2)cc1 (stereo not given) | 8% | 3% | -15% | -1% | -5% | 4%
COC(=O)c1ccc(CCc2cc(O)c(Br)cc2O)cc1 | u | x | 2.8µM* | x | u | x
O=C1Nc2ccccc2C1C(C[N+](=O)[O-])c1ccccn1 (stereo not given) | 49% | 35µM* | -14% | u | 2% | x
Cc1ccc(-c2nc3sccn3c2Nc2ccccc2C)cc1 | u | 13µM* | 45µM* | 7.1µM* | 1% | x
C#CCOCCOCCOCCNc1nc(N2CCN(C(=O)CCCCCCCCCCNC(=O)[C@H](CCCCN)n3cc(CCCC(=O)O)nn3)CC2)nc(N2CCN(C(=O)CCCCCCCCCCNC(=O)[C@H](CCCCN)n3cc(CCCC(=O)O)nn3)CC2)n1 | 32% | 6%[2.33 µM] | u | -34% | 0% | -9%
SMILES | HP1b chromo inh | G9a inh | JMJD2A Tudor inh | BAZ2B block | GLS inhibitor | L3MBTL1 block
CCOC(=O)c1ccc(NC(=O)C2=C(C)C(=O)OC23CCCCCC3)cc1 | 31% | 2%[59 µM] | -18% | -4% | 2% | x
O=c1[nH]c2cc3c(cc2cc1CN(Cc1cccnc1)Cc1nnnn1Cc1ccco1)OCCO3 | 6% | u | u | u | -16% | x
c1ccc(CCSc2nccn2-c2ccccc2)cc1 | u | 45µM* | u | 40µM* | 9% | u
COc1ccc(CCNCc2cc(C)n(-c3ccc(OC)cc3)c2C)cc1 | u | -11%[2.33 µM] | 20µM* | 28µM* | -22% | x
COc1cccc(C2C(C(=O)c3cc4ccccc4o3)=C(O)C(=O)N2c2cc(C)on2)c1OC (stereo not given) | 2% | 45µM* | u | -28% | 9% | -4%
Cc1nc(N2CCCCC2)c2c(-c3cccs3)csc2n1 | 70% | 17%[59 µM] | 36% | -34% | -2% | x
O=S(=O)(Nc1ccc(-n2cccc2)cc1)c1ccc(Cl)c(Cl)c1 | -24% | u | u | u | 7% | -21%
CC1(C)C(=O)Nc2ccccc2N1C(=O)COC(=O)c1cc([N+](=O)[O-])ccc1N | -2% | 20µM* | -31% | -9% | 13% | -1%
COc1ccc(NC(=O)N(C2CCCCC2)C(C)c2ccco2)c(OC)c1 (stereo not given) | 7% | 45µM* | u | u | 18% | -5%
CN(CC(=O)Nc1ccc(Cl)c(C(F)(F)F)c1)C(=O)c1ccc(N2CCOCC2)c([N+](=O)[O-])c1 | u | 32µM* | u | -36% | 10% | 0%
COc1cccc(C(=O)NCCS(=O)(=O)N2CCN(C(=O)c3ccco3)CC2)c1 | 37% | 14µM* | -3% | 12% | -11% | -1%
COc1ccc(Nc2cc(C(=O)NCCCN3CCOCC3)c3ccccc3n2)c(OC)c1 | 27% | 17%[12.7 µM] | u | -29% | 25% | x
COc1ccc(Nc2nc3ccc(Cl)cc3n3nnnc23)cc1OC | 28% | -27%[59 µM] | -5% | -5% | 0% | x
Cc1ccc(OC(C)C(=O)Nc2nonc2-c2ccc(Br)cc2)cc1C (stereo not given) | 47% | u | 2% | 4% | -1% | x
O=C(CSc1nc(-c2cccs2)nc2cc(=O)[nH]n12)Nc1cccc(C(F)(F)F)c1 | 33% | 53%[59 µM] | -19% | 50µM* | u | x
CCn1c(=O)c(C(=O)CN(C)Cc2cccc(OC)c2OC)c(N)n(Cc2ccccc2)c1=O | u | 25µM* | u | -6% | 0% | 12%
CC(C)(C)c1ccc(-c2cc(N)n[nH]2)cc1 | 22% | -35%[59 µM] | u | -28% | 24% | x
CS(=O)(=O)N1N=C(c2ccco2)CC1c1cccc([N+](=O)[O-])c1 (stereo not given) | 15% | x | -13% | 16% | 1% | 11%
CCC(C)(C)NC(=O)c1cccc(NC(=O)C(C)C)c1 | -12% | x | 40µM* | 2% | 2% | 1%
CCN(Cc1ccccc1)S(=O)(=O)c1ccc(-c2coc(C)n2)cc1 | 7%[57 µM] | 7%[59 µM] | -29% | u | -15% | x
